Results from the supplement of paper PMC11732987, “Enantioselective OTUD7B fragment discovery through chemoproteomics screening and high-throughput optimisation” (Communications Chemistry, 2025).

Key:
Assay in all cases: log2 ratio of Biotin-Ahx-Ub-VS probe labelling (fragment/DMSO); higher = less target engagement (more negative = stronger competition), active = hit call of the paper (q ≤ 0.05, log2 ratio ≤ -1)
Details in all cases: compound concentration: 200 uM; treatment time: 3 h
OTUD6B = biological target: T1, OTUD6B (UniProt Q8N6M0)
T1 sequence (whole entry): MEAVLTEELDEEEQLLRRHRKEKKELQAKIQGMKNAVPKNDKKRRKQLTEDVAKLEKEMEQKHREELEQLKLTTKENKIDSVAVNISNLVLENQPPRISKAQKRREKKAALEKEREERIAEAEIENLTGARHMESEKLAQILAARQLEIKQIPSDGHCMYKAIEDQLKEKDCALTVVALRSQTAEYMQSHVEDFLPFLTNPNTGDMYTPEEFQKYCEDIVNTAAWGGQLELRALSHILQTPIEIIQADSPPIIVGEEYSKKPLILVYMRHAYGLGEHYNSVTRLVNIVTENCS
In short: (§1)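 Fragment (200 µM) or vehicle was incubated for 3 h with triplicate HEK293T lysate samples of 495 µg, which were then treated with Biotin-Ahx-Ub-VS at 0.5 µM final for 1 h. Labelled DUBs were enriched on NeutrAvidin, digested with LysC and trypsin, and analysed by diaPASEF LC-MS/MS. Values are average log2 fragment/vehicle ratios from an unpaired t-test on global-median-normalised Spectronaut label-free quantities, using proteins with ≥2 unique peptides.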

OTUD7B = biological target: T2, OTUD7B (UniProt Q6GQQ9)
T2 sequence (whole entry): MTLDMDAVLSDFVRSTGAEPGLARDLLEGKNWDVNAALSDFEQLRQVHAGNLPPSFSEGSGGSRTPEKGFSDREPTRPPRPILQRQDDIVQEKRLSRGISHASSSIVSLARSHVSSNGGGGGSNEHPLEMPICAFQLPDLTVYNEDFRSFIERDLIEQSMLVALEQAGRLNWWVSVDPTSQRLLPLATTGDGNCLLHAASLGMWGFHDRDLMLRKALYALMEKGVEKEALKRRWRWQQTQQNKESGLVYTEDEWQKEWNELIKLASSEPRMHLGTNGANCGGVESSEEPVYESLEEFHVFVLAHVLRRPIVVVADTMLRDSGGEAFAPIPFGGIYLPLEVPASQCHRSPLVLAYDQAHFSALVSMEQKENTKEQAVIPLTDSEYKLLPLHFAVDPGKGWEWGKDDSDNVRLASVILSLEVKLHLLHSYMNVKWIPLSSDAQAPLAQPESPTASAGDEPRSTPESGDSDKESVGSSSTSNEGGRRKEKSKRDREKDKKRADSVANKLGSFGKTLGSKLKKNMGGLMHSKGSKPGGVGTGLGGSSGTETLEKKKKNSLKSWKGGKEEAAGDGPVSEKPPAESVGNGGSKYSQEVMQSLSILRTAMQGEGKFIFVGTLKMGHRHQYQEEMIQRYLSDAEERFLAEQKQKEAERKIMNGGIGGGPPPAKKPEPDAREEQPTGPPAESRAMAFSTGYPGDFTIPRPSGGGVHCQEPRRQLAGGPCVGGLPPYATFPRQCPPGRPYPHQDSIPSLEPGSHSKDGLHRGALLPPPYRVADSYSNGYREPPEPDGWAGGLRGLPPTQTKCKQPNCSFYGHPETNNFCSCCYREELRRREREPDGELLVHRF
In short: as §1

PRPF8 = PRPF8 (UniProt Q6P2Q9)
In short: as §1

PSMD7 = biological target: T3, PSMD7 (UniProt P51665)
T3 sequence (whole entry): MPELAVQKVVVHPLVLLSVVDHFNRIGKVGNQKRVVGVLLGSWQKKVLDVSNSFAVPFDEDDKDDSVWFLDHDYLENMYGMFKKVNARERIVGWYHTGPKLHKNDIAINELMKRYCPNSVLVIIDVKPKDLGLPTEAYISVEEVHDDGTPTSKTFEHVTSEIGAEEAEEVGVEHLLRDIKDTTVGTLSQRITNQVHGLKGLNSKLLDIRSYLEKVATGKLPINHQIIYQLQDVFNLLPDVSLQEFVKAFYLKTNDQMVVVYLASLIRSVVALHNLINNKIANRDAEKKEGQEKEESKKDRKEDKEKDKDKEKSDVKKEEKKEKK
In short: as §1

UCHL1 = UCHL1 (UniProt P09936)
In short: as §1

UCHL3 = biological target: T4, UCHL3 (UniProt P15374)
T4 sequence (whole entry): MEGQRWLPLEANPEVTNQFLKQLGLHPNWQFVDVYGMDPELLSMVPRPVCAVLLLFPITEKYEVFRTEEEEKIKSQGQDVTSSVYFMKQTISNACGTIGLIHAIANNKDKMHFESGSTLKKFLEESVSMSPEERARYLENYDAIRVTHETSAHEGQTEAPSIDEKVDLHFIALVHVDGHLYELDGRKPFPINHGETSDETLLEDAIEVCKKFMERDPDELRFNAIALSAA
In short: as §1

UCHL5 = biological target: T5, UCHL5 (UniProt Q9Y5K5)
T5 sequence (whole entry): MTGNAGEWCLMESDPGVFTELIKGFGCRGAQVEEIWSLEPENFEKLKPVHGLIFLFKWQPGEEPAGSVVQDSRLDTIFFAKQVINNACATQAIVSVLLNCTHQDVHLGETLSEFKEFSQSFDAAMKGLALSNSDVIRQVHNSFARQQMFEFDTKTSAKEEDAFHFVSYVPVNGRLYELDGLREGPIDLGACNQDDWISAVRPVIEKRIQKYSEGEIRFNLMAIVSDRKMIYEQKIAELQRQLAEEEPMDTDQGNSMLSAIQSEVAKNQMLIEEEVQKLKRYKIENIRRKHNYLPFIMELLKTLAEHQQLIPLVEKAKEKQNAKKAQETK
In short: as §1

USP10 = USP10 (UniProt Q14694)
In short: as §1

USP15 = biological target: T6, USP15 (UniProt Q9Y4E8)
T6 sequence (whole entry): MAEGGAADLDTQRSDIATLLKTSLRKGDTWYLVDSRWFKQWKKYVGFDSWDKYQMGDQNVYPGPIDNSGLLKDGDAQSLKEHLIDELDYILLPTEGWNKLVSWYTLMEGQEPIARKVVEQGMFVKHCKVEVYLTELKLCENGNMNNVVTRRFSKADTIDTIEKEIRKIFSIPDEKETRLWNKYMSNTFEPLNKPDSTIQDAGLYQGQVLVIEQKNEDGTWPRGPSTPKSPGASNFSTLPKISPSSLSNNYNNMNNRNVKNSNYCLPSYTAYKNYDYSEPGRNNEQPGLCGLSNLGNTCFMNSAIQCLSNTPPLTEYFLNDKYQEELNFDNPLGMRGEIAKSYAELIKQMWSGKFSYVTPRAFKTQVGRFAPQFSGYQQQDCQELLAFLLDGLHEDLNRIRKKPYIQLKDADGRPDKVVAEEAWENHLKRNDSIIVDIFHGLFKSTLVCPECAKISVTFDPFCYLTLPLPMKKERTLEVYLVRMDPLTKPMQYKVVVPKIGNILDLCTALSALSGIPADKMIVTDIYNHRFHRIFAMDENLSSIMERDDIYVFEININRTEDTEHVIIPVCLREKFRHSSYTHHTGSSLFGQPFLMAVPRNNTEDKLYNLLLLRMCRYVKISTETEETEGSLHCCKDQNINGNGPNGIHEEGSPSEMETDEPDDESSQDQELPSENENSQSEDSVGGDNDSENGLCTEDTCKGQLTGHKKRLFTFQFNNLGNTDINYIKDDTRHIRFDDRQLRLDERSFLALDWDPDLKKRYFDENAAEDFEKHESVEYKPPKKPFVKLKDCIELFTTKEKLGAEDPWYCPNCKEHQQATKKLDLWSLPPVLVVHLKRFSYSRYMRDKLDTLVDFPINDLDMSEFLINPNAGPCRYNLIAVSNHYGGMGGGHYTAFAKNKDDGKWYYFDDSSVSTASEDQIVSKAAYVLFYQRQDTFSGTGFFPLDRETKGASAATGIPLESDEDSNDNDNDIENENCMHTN
In short: as §1

USP16 = USP16 (UniProt Q9Y5T5)
In short: as §1

Measured: log2 ratio of Biotin-Ahx-Ub-VS probe labelling

UCHL1, sequence (P09936 whole entry, looked up): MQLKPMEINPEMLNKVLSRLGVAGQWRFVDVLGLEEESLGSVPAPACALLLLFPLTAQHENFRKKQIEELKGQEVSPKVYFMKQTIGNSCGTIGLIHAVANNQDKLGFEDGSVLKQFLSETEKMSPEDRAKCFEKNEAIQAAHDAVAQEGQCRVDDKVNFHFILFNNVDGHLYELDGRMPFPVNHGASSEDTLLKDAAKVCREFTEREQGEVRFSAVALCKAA
USP16, sequence (Q9Y5T5 whole entry, looked up): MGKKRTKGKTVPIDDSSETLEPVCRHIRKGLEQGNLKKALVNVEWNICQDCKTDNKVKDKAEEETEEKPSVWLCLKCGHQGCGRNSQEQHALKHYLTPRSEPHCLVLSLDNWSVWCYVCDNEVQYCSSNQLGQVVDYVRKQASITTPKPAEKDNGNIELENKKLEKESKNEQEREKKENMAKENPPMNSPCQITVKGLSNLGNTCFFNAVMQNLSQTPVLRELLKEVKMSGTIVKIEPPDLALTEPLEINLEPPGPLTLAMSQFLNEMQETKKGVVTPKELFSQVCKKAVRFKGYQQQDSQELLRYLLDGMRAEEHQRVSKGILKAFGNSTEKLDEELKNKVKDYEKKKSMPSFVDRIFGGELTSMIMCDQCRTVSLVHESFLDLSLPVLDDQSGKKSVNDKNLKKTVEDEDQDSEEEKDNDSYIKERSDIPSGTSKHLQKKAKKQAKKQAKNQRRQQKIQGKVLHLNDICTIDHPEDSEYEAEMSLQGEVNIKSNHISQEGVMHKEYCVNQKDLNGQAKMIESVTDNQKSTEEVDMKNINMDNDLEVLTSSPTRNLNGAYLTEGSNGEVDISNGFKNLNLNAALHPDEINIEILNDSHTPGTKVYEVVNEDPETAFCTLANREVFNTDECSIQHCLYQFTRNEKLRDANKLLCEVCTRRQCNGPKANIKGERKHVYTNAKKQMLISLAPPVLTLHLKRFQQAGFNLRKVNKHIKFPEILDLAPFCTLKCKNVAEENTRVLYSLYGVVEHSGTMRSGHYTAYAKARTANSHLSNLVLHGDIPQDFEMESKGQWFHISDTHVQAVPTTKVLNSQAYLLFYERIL
USP10, sequence (Q14694 whole entry): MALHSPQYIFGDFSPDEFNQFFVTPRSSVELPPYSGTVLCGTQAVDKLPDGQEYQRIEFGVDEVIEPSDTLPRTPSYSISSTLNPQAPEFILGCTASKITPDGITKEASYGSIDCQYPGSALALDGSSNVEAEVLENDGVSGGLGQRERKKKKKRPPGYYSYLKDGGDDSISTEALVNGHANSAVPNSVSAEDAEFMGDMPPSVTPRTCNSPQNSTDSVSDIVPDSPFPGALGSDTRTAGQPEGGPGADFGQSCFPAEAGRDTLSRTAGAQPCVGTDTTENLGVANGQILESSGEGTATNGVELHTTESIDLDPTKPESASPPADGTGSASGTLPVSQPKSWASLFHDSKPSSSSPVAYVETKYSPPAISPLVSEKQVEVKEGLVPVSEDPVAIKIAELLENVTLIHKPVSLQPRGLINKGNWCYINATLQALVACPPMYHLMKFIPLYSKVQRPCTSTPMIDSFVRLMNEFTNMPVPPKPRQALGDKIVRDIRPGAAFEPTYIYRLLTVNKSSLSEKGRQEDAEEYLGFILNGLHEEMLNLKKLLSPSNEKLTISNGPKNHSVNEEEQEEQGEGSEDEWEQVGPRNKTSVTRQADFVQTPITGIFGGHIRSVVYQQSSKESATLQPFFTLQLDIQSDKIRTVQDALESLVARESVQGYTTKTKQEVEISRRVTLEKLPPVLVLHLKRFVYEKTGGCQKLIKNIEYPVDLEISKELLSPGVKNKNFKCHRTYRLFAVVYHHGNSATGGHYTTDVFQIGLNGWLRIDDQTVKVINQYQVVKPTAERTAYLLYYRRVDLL

O=C(CCl)N[C@H]1CC[C@@H](CO)CC1
active: OTUD7B -1.44 | UCHL1 -2.47
inactive: OTUD6B -0.662 | PRPF8 -0.24 | PSMD7 -0.201 | UCHL3 -0.884 | UCHL5 -0.9 | USP10 -0.226 | USP15 -0.938 | USP16 -0.292
